Among all 3,300 compounds or so, about 55 (2%) were called active. This is one part of a sample in which actives are shown more often than they occur.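 How the source made its calls: active means growth inhibition above 90%, meaning viable cell count by imaging cut by more than 90% versus vehicle controls; inactive means growth inhibition below 90%.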
Assay: HT29 colon tumor cell growth inhibition, primary screen, imaging, high content imaging, 48 h, CellTiter-Glo (AID 771);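 on condensed nuclei: condensed means Hoechst nuclear area under control median minus 1.5 SD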
Details: HCS imaging cell count, at 10 µM, stronger effect = higher value; for condensed nuclei: measured here: percent cells with condensed nuclei
[1] = measured here: ATP CellTiter-Glo viability inhibition

Structure (SMILES)	growth inhibition	growth inhibition [1] [%]	condensed nuclei [%]
CCN1CCc2c(C#N)c(NCc3ccccc3)nc(NCCO)c2C1	-5.72% (inactive)	1.65	1.53
CCn1cc(C(=O)NCCc2ccccc2)c(=O)c2cc(F)c(N3CCN(C)CC3)cc21	97% (active)	89.7	14.8
COc1cccc2c(=O)c(SC(F)(F)C(F)C(F)(F)F)c(C)[nH]c12 (stereo not given)	91.7% (active)	63.5	11.3
Cc1cccc(OCC(=O)N2CCC(N3CCOCC3)CC2)c1	-31.7% (inactive)	-31.1	0.89
COC(=O)CSc1nc2sc3c(c2c(=O)n1C1CCCCC1)CCN(C)C3	31.7% (inactive)	-21.3	4.17
CCN(CC)C(=O)CSC1=C(C#N)C(c2ccco2)C(C(=O)OCCOC)=C(C)N1 (stereo not given)	25.5% (inactive)	20.6	3.61
CC1CN(C2CCN(C(=O)c3ccccc3)CC2)CC(C)O1 (stereo not given)	92.5% (active)	-44.3	3.65
OCCN1CCN(CCCN2c3ccccc3Sc3ccc(Cl)cc32)CC1	84.9% (inactive)	–	46.7
CCn1cc(C(=O)NCc2ccccn2)c(=O)c2cc(F)c(N3CCN(C)CC3)cc21	15.6% (inactive)	-1.75	2.93
CCOC(=O)NC(Nc1sc2c(c1C(=O)OC)CCN(C)C2)(C(F)(F)F)C(F)(F)F	-25.9% (inactive)	15.4	2.15
Clc1ccc(-n2ncc3c(NCc4cccs4)ncnc32)cc1	-9.4% (inactive)	-1.37	3.73
COc1cccc(NC(=O)CSC2=C(C#N)C(c3ccco3)C3=C(CCCC3=O)N2)c1 (stereo not given)	61% (inactive)	34.8	1.16
CNCCC(Oc1ccc(C(F)(F)F)cc1)c1ccccc1 (stereo not given)	98.6% (active)	–	23.4
CCOC(=O)c1sc2c(c1C)c(=O)c(C(=O)OCC)cn2CC	-35.2% (inactive)	-21.7	0.84
Clc1ccc(-n2ncc3c(NCc4ccccn4)ncnc32)cc1	38.1% (inactive)	0.14	3.3
CCOc1ccc(-c2nn3c(-c4ccc(OC)cc4)nnc3s2)cc1	10.5% (inactive)	4.54	2.81
CCOC(=O)c1[nH]c2cc(OC)c(OC)cc2c1NC(=O)C(C)N1CCN(Cc2ccccc2)CC1 (stereo not given)	3.83% (inactive)	-7.15	3.08
N#CC1=C(SCC(=O)c2ccccc2)NC2=C(C(=O)CCC2)C1c1ccco1 (stereo not given)	94.2% (active)	71.1	25.7
CN=C1c2cc3c(Br)c(OC)ccc3n2CCN1C	13.5% (inactive)	20.4	1.37
O=C1CCC(=O)N1CN(Cc1ccco1)CN1C(=O)CCC1=O	-33.3% (inactive)	-19.2	2.24
Fc1ccc2[nH]c3c(N4CCN(C5CCCCC5)CC4)ncnc3c2c1	94% (active)	85.4	10.8
Cc1ccc2[nH]c3c(NCCN4CCOCC4)ncnc3c2c1	45.8% (inactive)	24.8	3.45
CCCCC(=O)NC(Nc1ccc(C)cn1)(C(=O)OCC)C(F)(F)F (stereo not given)	-56.4% (inactive)	-18.7	2.76
Cc1[nH]c2ccc3c(ncn3CCC#N)c2c1C	3.78% (inactive)	2.93	1.79
CCCc1[nH]nc2c1C(c1cccc(OC)c1)C(C#N)=C(N)O2 (stereo not given)	55.3% (inactive)	9.76	16.6

Structure (SMILES)	growth inhibition	growth inhibition [1] [%]	condensed nuclei [%]
c1cncc(-c2nnc3sc(-c4ccco4)nn23)c1	28% (inactive)	26.6	21.4
C#CCSC1=C(C#N)C(c2cccs2)C(C(=O)OCC)=C(C)N1 (stereo not given)	-11.7% (inactive)	-5.67	1.95
CC1=C(C(=O)Nc2ccccc2)C(c2ccncc2)C(C#N)=C(SCC(=O)NC(C)C)N1 (stereo not given)	38.7% (inactive)	0.29	1.77
CCOc1ccc(C2/C(=C(/O)c3ccc(F)cc3)C(=O)C(=O)N2CCCN(C)C)cc1 (stereo not given)	28.1% (inactive)	-5.46	5.22
COc1ccccc1N1CCN(C2CCN(C(=O)c3cccs3)CC2)CC1	32% (inactive)	11.2	4.31
CCNC(=O)Nn1c(C)nnc1C	-8.98% (inactive)	-2.65	1.64
CCSC1=C(C#N)C(c2cccs2)C(C(=O)OC)=C(C)N1 (stereo not given)	-14.9% (inactive)	-4.48	2.41
CCN1CCc2c(C#N)c(NCc3ccccc3)nc(N(CC)CC)c2C1	-3.81% (inactive)	-0.65	2.33
O=C1[C@@H]2[C@H](C(=O)N1O)[C@H]1C=C[C@@H]2C1	1.8% (inactive)	-19.1	1.79
Fc1ccc2[nH]c3c(N4CCN(c5ccccc5)CC4)ncnc3c2c1	81.6% (inactive)	84.2	29.2
O=C(NCCCn1ccnc1)c1cccnc1	-11.4% (inactive)	-30.1	2.67
CCCCOc1ccccc1C(=O)NCCCC(=O)O	45.1% (inactive)	27.4	2.4
COC(=O)c1[nH]c2cc(OC)ccc2c1NC(=O)CN1CCN(c2cccc(C)c2)C(C)C1 (stereo not given)	92.4% (active)	75.4	8.77
Nc1ccc(Cl)cc1/C(=N/O)c1ccccc1	33.8% (inactive)	-14.5	3.59
COC(=O)c1ccccc1OCc1cccc(C)n1	39.5% (inactive)	2.81	0.9
CCOc1c(C)cc2[nH]c(CCC(=O)O)nc2c1C	26.2% (inactive)	7.89	2.92
Oc1ccccc1-c1nc(NCCN2CCOCC2)c2ccccc2n1	83.2% (inactive)	73.4	16.5
CCCCOc1cccc(-c2nnc(N)s2)c1	2.4% (inactive)	-0.17	3.96
COC(=O)c1ccc(C2NC(C(=O)O)CS2)cc1 (stereo not given)	16% (inactive)	-10.7	1.25
O=C(O)CC(C(=O)N(c1ccccc1)c1ccccc1)N1CCOCC1 (stereo not given)	-4.04% (inactive)	-10.5	1.81
CN1CCc2c(C#N)c(N3CCCCC3)nc(NCc3ccccc3)c2C1	94.8% (active)	84.9	19.2
CC1CN(C2CCN(C(=O)c3ccccc3Cl)CC2)CC(C)O1 (stereo not given)	-18.6% (inactive)	-39.5	4.01
COc1cc(-c2nn3c(-c4cccnc4)nnc3s2)cc(OC)c1OC	-10.1% (inactive)	-33.4	3
Cc1cccc(-n2ncc3c(NCc4ccco4)ncnc32)c1	90.8% (active)	68.2	5.66
N#CC1=C(SCC(=O)c2ccc(Cl)cc2)NC2=C(C(=O)CCC2)C1c1ccco1 (stereo not given)	92.8% (active)	78.2	7.89

Structure (SMILES)	growth inhibition	growth inhibition [1] [%]	condensed nuclei [%]
CC1(C)Cc2c(c(-c3ccccc3)[nH]c(=O)c2C#N)CS1	40.9% (inactive)	27.6	3.57
Cc1c(N=Cc2c(O)n(C3CCCCC3)c(=O)[nH]c2=O)c(=O)n(-c2ccccc2)n1C	-40.9% (inactive)	-6.25	2.12
CCOC(=O)Oc1ccc2c(c1)C(C)=CC(C)(C)N2C(=O)OCC	44.5% (inactive)	33.4	1.63
COCc1cc(=O)[nH]c(Nc2nc3ccccc3o2)n1	89.2% (inactive)	76.3	2.5
CCN(CC)CCN1C(=O)C(=O)/C(=C(/O)c2c(C)[nH]c(C(=O)OC)c2C)C1c1ccccc1 (stereo not given)	29.2% (inactive)	26.4	11
COCCOC(=O)C1=C(C)NC(SCC(=O)NC(C)(C)C)=C(C#N)C1c1ccco1 (stereo not given)	34.7% (inactive)	-24.4	3.96
Cc1cc(CC(=O)O)c(C)cc1CC(=O)O	-42% (inactive)	-0.43	2.43
CN(C)CCCN1c2ccccc2Sc2ccc(Cl)cc21	92.7% (active)	–	22.1
Cc1ccc2[nH]c3c(N4CCCCCC4)ncnc3c2c1	96.6% (active)	93	38.1
CC(C)C1Cc2c(C#N)c(N)sc(=S)c2CO1 (stereo not given)	-17.8% (inactive)	-10.1	3.02
N#CC1=C(N)NC(SCc2ccc(Cl)cc2)=C(C#N)C12CCCCC2	79.6% (inactive)	70.5	17.1
COC(=O)CN(c1nc(C)c(Br)c(OC)n1)S(=O)(=O)c1ccc(C)cc1	28.7% (inactive)	6.19	1.9
c1ccc2c(c1)[nH]c1c(N3CCN(C4CCCCC4)CC3)ncnc12	58.7% (inactive)	2.53	3.08
Cc1ccc(C(=O)CSC2=C(C#N)C(c3ccco3)C3=C(CCCC3=O)N2)cc1 (stereo not given)	86% (inactive)	77.7	6.33
CCCOC(=O)CSC1=C(C#N)C(c2ccc3c(c2)OCO3)CC(=O)N1 (stereo not given)	75.6% (inactive)	56.6	7.29
CCN1CCc2c(C#N)c(N3CCCCC3)nc(NCc3ccccc3)c2C1	-17.2% (inactive)	20.2	3.42
CN(C)CCCN1c2ccccc2CCc2ccccc21	-27.8% (inactive)	–	2.51
CC(=O)c1ccc(O)c(CO)c1	-13.1% (inactive)	-11.8	2.86
CCCOc1ccc(/C(O)=C2/C(=O)C(=O)N(CCN3CCOCC3)C2c2ccccc2)cc1 (stereo not given)	6.6% (inactive)	-7.42	3.56
COc1ccc(C(=O)CSC2=C(C#N)C3(CCCCC3)C(C#N)=C(N)N2)cc1	27% (inactive)	4.09	7.53
C=CCNc1nc(NCc2ccccc2)c(C#N)c2c1CN(C)CC2	95.6% (active)	82.7	12.5
CCOc1ccc(C2C(C#N)=C(N)SC(N)=C2C#N)cc1OC	25.3% (inactive)	1.94	0.7
COc1ccc([C@@H]2Sc3ccccc3N(CCN(C)C)C(=O)[C@@H]2OC(C)=O)cc1	-4.52% (inactive)	–	2.39
Cc1ccc(CNC(=O)c2cc3c(=O)n4ccccc4nc3n(Cc3ccco3)c2=N)cc1	38.7% (inactive)	10.6	1.03
Clc1ccc2[nH]c3c(NCCCN4CCOCC4)ncnc3c2c1	97.5% (active)	90	33
